The panel holds about 79,000 compounds, 15% with a hit somewhere; the sample as a whole holds those more often. Values without a mark were called inactive. Active and inactive are the calls of the source. No stated cut-off is given here; in the data, active means growth inhibition above about 70%; inactive means the rest.
What was measured:
[1] = NCI Yeast Anticancer Drug Screen. Data for the rad50 strain (AID 155);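 further: 0% = growth of vehicle-only cultures of the same strain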; conditions: S. cerevisiae rad50 strain growth inhibition, stronger effect = higher value
Method in brief: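 Genetically altered yeast (DNA repair pathway); compound treatment; growth inhibition vs vehicle ctrl.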

[2] = NCI Yeast Anticancer Drug Screen. Data for the mec2-1 strain (AID 157); conditions: S. cerevisiae mec2-1 strain, stronger effect = higher value
Method in brief: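 Cells of the genetically defined mec2-1 yeast strain are incubated with test compound. Inhibition of growth is calculated against vehicle-treated controls.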

[3] = NCI Yeast Anticancer Drug Screen. Data for the sgs1 mgt1 strain (AID 161);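 further: 0% = growth of cultures given vehicle only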; conditions: S. cerevisiae sgs1 mgt1 strain, stronger effect = higher value
Method in brief: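 Test agents were incubated with a DNA-repair-mutant yeast strain. Growth was then read and compared against vehicle-treated controls.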

[4] = NCI Yeast Anticancer Drug Screen. Data for the cln2 rad14 strain (AID 165);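 further: 0% = growth equal to vehicle treated cultures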; conditions: S. cerevisiae cln2 rad14 strain, stronger effect = higher value
Method in brief: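 The screen exposed genetically defined yeast (cln2 rad14) to test compounds and scored growth inhibition relative to vehicle-treated controls.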

[5] = NCI Yeast Anticancer Drug Screen. Data for the mlh1 rad18 strain (AID 175); conditions: S. cerevisiae mlh1 rad18 strain growth inhibition, stronger effect = higher value
Method in brief: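 Compound-treated yeast growth, normalised to vehicle controls. Strain bears defined DNA repair mutations.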

[6] = NCI Yeast Anticancer Drug Screen. Data for the bub3 strain (AID 167); conditions: S. cerevisiae bub3 mutant strain, stronger effect = higher value
Method in brief: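 Yeast carrying a defined mutation is treated with each compound, and growth is compared with that of vehicle-exposed cells to give inhibition.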

[7] = at 5.0 µM (retest, dose inferred, filed as 0.5)
[8] = at 50.0 µM (retest, dose inferred, filed as 5.0)

Q: With `C/C(=N/NC(N)=S)c1ccc(C)cc1` as the compound, how does the growth inhibition [1, 7] read?
A: -4%

Q: And the growth inhibition [1, 8]?
A: 40%

Q: What about the growth inhibition ([1]; at 50.0 µM) of the same compound?
A: 69%

Q: What about the growth inhibition [2, 7] of the same compound?
A: -4%

Q: What about the growth inhibition [2, 8] of the same compound?
A: 6%

Q: And the growth inhibition ([2]; at 50.0 µM)?
A: 3.5%

Q: What about the growth inhibition [3, 7] of the same compound?
A: -5%

Q: What about the growth inhibition [3, 8] of the same compound?
A: 2%

Q: And the growth inhibition ([3]; at 50.0 µM)?
A: 40.2%

Q: And the growth inhibition [4, 7]?
A: -11%

Q: What about the growth inhibition [4, 8] of the same compound?
A: -22%

Q: What about the growth inhibition ([4]; at 50.0 µM) of the same compound?
A: 2.3%

Q: And the growth inhibition [5, 7]?
A: -4%

Q: And the growth inhibition [5, 8]?
A: 20%

Q: And the growth inhibition ([5]; at 50.0 µM)?
A: 66.1%

Q: What does the source list for `CCCc1cc(=O)oc2c3c(c4c(c12)OC(C)(C)CC4)OC(C)[C@H](C)[C@@H]3O` (stereo not given in full)?
A: growth inhibition [1, 7]: 36%; growth inhibition [1, 8]: 90% (active); growth inhibition ([1]; at 50.0 µM): 83.7% (active); growth inhibition [2, 7]: 36%; growth inhibition [2, 8]: 92% (active); growth inhibition ([2]; at 50.0 µM): 85.6% (active); growth inhibition [3, 7]: 28%; growth inhibition [3, 8]: 90% (active); growth inhibition ([3]; at 50.0 µM): 80.2% (active); growth inhibition [4, 7]: 27%; growth inhibition [4, 8]: 93% (active); growth inhibition ([4]; at 50.0 µM): 85.2% (active); growth inhibition [5, 7]: 31%; growth inhibition [5, 8]: 94% (active); growth inhibition ([5]; at 50.0 µM): 77% (active)

Q: With `CCCCN(CCCC)C(=O)C(C)OC(C)=O` (stereo not given) as the compound, how does the growth inhibition [1, 7] read?
A: 0%

Q: And the growth inhibition [1, 8]?
A: 25%

Q: And the growth inhibition [2, 7]?
A: -4%

Q: What about the growth inhibition [2, 8] of the same compound?
A: 0%

Q: And the growth inhibition [3, 7]?
A: -3%

Q: What about the growth inhibition [3, 8] of the same compound?
A: 6%

Q: What about the growth inhibition [4, 7] of the same compound?
A: 10%

Q: What about the growth inhibition [4, 8] of the same compound?
A: 1%

Q: And the growth inhibition [6, 7]?
A: -2%

Q: And the growth inhibition [6, 8]?
A: -8%

Q: And the growth inhibition [5, 7]?
A: -38%

Q: What about the growth inhibition [5, 8] of the same compound?
A: 8%

Q: What does the source list for `O=C(CBr)c1ccc(OC(=O)c2ccccc2)cc1`?
A: growth inhibition [1, 7]: 97% (active); growth inhibition [1, 8]: 99% (active); growth inhibition ([1]; at 50.0 µM): 45.3%; growth inhibition [2, 7]: 100% (active); growth inhibition [2, 8]: 99% (active); growth inhibition ([2]; at 50.0 µM): 13.1%; growth inhibition [4, 7]: 44%; growth inhibition [4, 8]: 99% (active); growth inhibition ([4]; at 50.0 µM): -12.7%; growth inhibition [6, 7]: 100% (active); growth inhibition [6, 8]: 100% (active); growth inhibition ([6]; at 50.0 µM): 45.8%; growth inhibition [5, 7]: 62%; growth inhibition [5, 8]: 98% (active); growth inhibition ([5]; at 50.0 µM): 74.5% (active)

Q: Which growth inhibition [1, 7] does the source give for `O=C1/C(=C\c2ccc([N+](=O)[O-])cc2)CS(=O)(=O)C/C1=C/c1ccc([N+](=O)[O-])cc1` here?
A: 81% (active)

Q: And the growth inhibition [1, 8]?
A: 96% (active)

Q: What about the growth inhibition [2, 7] of the same compound?
A: 97% (active)

Q: And the growth inhibition [2, 8]?
A: 98% (active)

Q: And the growth inhibition [3, 7]?
A: 93% (active)

Q: What about the growth inhibition [3, 8] of the same compound?
A: 96% (active)

Q: And the growth inhibition ([3]; at 50.0 µM)?
A: 87.2% (active)

Q: What about the growth inhibition [4, 7] of the same compound?
A: 91% (active)

Q: What about the growth inhibition [4, 8] of the same compound?
A: 97% (active)

Q: And the growth inhibition ([4]; at 50.0 µM)?
A: 86.8% (active)

Q: What about the growth inhibition [6, 7] of the same compound?
A: 97% (active)

Q: What about the growth inhibition [6, 8] of the same compound?
A: 99% (active)

Q: And the growth inhibition ([6]; at 50.0 µM)?
A: 87.6% (active)

Q: What about the growth inhibition [5, 7] of the same compound?
A: 94% (active)

Q: And the growth inhibition [5, 8]?
A: 96% (active)

Q: Which results are given for `C/C(=N\NC(=S)N1CCC1)c1ccccn1`?
A: growth inhibition [1, 7]: 91% (active); growth inhibition [1, 8]: 96% (active); growth inhibition [2, 7]: 88% (active); growth inhibition [2, 8]: 98% (active); growth inhibition [3, 7]: 92% (active); growth inhibition [3, 8]: 99% (active); growth inhibition ([3]; at 50.0 µM): 87.8% (active); growth inhibition [4, 7]: 93% (active); growth inhibition [4, 8]: 96% (active); growth inhibition ([4]; at 50.0 µM): 87% (active); growth inhibition [6, 7]: 94% (active); growth inhibition [6, 8]: 98% (active); growth inhibition ([6]; at 50.0 µM): 87.5% (active); growth inhibition [5, 7]: 93% (active); growth inhibition [5, 8]: 96% (active)

Q: Which growth inhibition [1, 7] does the source give for `Nc1ccc(-c2ccc(N)c(S(=O)(=O)O)c2)cc1S(=O)(=O)O` here?
A: 4%

Q: And the growth inhibition [1, 8]?
A: 2%

Q: What about the growth inhibition ([1]; at 50.0 µM) of the same compound?
A: -11.9%

Q: And the growth inhibition [3, 7]?
A: 5%

Q: And the growth inhibition [3, 8]?
A: 3%

Q: What about the growth inhibition ([3]; at 50.0 µM) of the same compound?
A: 7.85%

Q: And the growth inhibition [4, 7]?
A: 9%

Q: And the growth inhibition [4, 8]?
A: 24%

Q: What about the growth inhibition ([4]; at 50.0 µM) of the same compound?
A: 49%

Q: What about the growth inhibition [6, 7] of the same compound?
A: 6%

Q: What about the growth inhibition [6, 8] of the same compound?
A: 15%

Q: And the growth inhibition ([6]; at 50.0 µM)?
A: 33.2%

Q: And the growth inhibition [5, 7]?
A: 13%

Q: What about the growth inhibition [5, 8] of the same compound?
A: 6%

Q: What about the growth inhibition ([5]; at 50.0 µM) of the same compound?
A: -21.8%

Q: Which results are given for `c1ccc(-c2cccc(-c3ccccn3)n2)nc1`?
A: growth inhibition [1, 7]: 93% (active); growth inhibition [1, 8]: 99% (active); growth inhibition ([1]; at 50.0 µM): 99.4% (active); growth inhibition [2, 7]: 74% (active); growth inhibition [2, 8]: 99% (active); growth inhibition ([2]; at 50.0 µM): 99.7% (active); growth inhibition [4, 7]: 81% (active); growth inhibition [4, 8]: 99% (active); growth inhibition ([4]; at 50.0 µM): 99.1% (active); growth inhibition [6, 7]: 96% (active); growth inhibition [6, 8]: 99% (active); growth inhibition ([6]; at 50.0 µM): 99.2% (active); growth inhibition [5, 7]: 83% (active); growth inhibition [5, 8]: 99% (active); growth inhibition ([5]; at 50.0 µM): 99.5% (active)

Q: With `COc1c(C)c2c(c(O)c1C/C=C(\C)CCC(=O)O)C(=O)OC2` as the compound, how does the growth inhibition [1, 7] read?
A: 31%

Q: What about the growth inhibition [1, 8] of the same compound?
A: 86% (active)

Q: And the growth inhibition ([1]; at 50.0 µM)?
A: 85.3% (active)

Q: And the growth inhibition [2, 7]?
A: 11%

Q: And the growth inhibition [2, 8]?
A: 88% (active)

Q: What about the growth inhibition ([2]; at 50.0 µM) of the same compound?
A: 90.9% (active)

Q: What about the growth inhibition [4, 7] of the same compound?
A: 32%

Q: What about the growth inhibition [4, 8] of the same compound?
A: 95% (active)

Q: And the growth inhibition ([4]; at 50.0 µM)?
A: 90.2% (active)

Q: What about the growth inhibition [6, 7] of the same compound?
A: 17%

Q: And the growth inhibition [6, 8]?
A: 91% (active)

Q: And the growth inhibition ([6]; at 50.0 µM)?
A: 89.2% (active)

Q: What about the growth inhibition [5, 7] of the same compound?
A: 38%

Q: What about the growth inhibition [5, 8] of the same compound?
A: 92% (active)

Q: For `Clc1ccc(-n2ncc3c(NCCCN4CCOCC4)ncnc32)cc1`, which growth inhibition [1, 7] is on record?
A: 3%

Q: What about the growth inhibition [1, 8] of the same compound?
A: 82% (active)

Q: What about the growth inhibition ([1]; at 50.0 µM) of the same compound?
A: 56%

Q: And the growth inhibition [4, 7]?
A: 19%

Q: And the growth inhibition [4, 8]?
A: 62%

Q: What about the growth inhibition ([4]; at 50.0 µM) of the same compound?
A: 35.4%

Q: And the growth inhibition [6, 7]?
A: 16%

Q: What about the growth inhibition [6, 8] of the same compound?
A: 77% (active)

Q: And the growth inhibition ([6]; at 50.0 µM)?
A: 47.4%

Q: What about the growth inhibition [5, 7] of the same compound?
A: 9%

Q: What about the growth inhibition [5, 8] of the same compound?
A: 79% (active)

Q: And the growth inhibition ([5]; at 50.0 µM)?
A: 75.6% (active)

Q: With `O=[N+]([O-])/C=C/c1cccs1` as the compound, how does the growth inhibition [1, 7] read?
A: 95% (active)

Q: What about the growth inhibition [1, 8] of the same compound?
A: 98% (active)

Q: What about the growth inhibition [2, 7] of the same compound?
A: 33%

Q: And the growth inhibition [2, 8]?
A: 99% (active)

Q: And the growth inhibition [3, 7]?
A: 69%

Q: And the growth inhibition [3, 8]?
A: 100% (active)

Q: And the growth inhibition [4, 7]?
A: 16%

Q: And the growth inhibition [4, 8]?
A: 99% (active)

Q: And the growth inhibition [6, 7]?
A: 48%

Q: What about the growth inhibition [6, 8] of the same compound?
A: 100% (active)

Q: What about the growth inhibition [5, 7] of the same compound?
A: 4%

Q: And the growth inhibition [5, 8]?
A: 98% (active)

Q: Which growth inhibition [1, 7] does the source give for `C/C(=N\NC(=S)N(C)C)c1ccccn1` here?
A: 94% (active)

Q: And the growth inhibition [1, 8]?
A: 98% (active)

Q: What about the growth inhibition [2, 7] of the same compound?
A: 92% (active)

Q: And the growth inhibition [2, 8]?
A: 99% (active)

Q: And the growth inhibition [3, 7]?
A: 93% (active)

Q: What about the growth inhibition [3, 8] of the same compound?
A: 99% (active)

Q: What about the growth inhibition ([3]; at 50.0 µM) of the same compound?
A: 88.6% (active)

Q: And the growth inhibition [4, 7]?
A: 91% (active)

Q: And the growth inhibition [4, 8]?
A: 97% (active)

Q: And the growth inhibition ([4]; at 50.0 µM)?
A: 89.3% (active)

Q: And the growth inhibition [6, 7]?
A: 95% (active)

Q: And the growth inhibition [6, 8]?
A: 99% (active)

Q: And the growth inhibition ([6]; at 50.0 µM)?
A: 88.7% (active)

Q: And the growth inhibition [5, 7]?
A: 95% (active)

Q: And the growth inhibition [5, 8]?
A: 98% (active)
